From PubChem BioAssay AID1159580 (chemical genetic matrix, 2015)
Values joined by “and” are separate entries in the source; they are usually repeats but may differ in a detail not shown here. Identical values can stand only once. About 2,000 (36%) of roughly 5,500 compounds were called active. Roughly 18% stayed inconclusive and do not appear here. Rule as the data show it: active = normalized growth mostly below about 0.91 (no sharp cut-off); inconclusive = no clear call, values can overlap the other calls; inactive = mostly above about 0.92. The list shows a part of the results.

Experiment: chemical genetic growth profiling, strain panel (AID 1159580);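 also: tested at 20 µM; growth read once vehicle control cultures reached saturation at 30 °C; 1 = growth at the plate median or of vehicle wells; lower values mean less growth of the strain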
Conditions: S. cerevisiae deletion strains, growth OD

Measured: normalized growth

COc1cc2c(cc1OC)C1(O)C(=O)c3ccc(O)c(C(=O)O)c3OC1CO2 (configuration not stated)
inactive: locus YAL021C, strain ccr4, hits give low values 1 | locus YAL026C, strain drs2, hits give low values 0.988 | locus YAL030W, strain snc1, hits give low values 1 | locus YBL061C, strain skt5, hits give low values 0.995 | locus YBR009C, strain hhf1, hits give low values 0.998 | locus YBR021W, strain FUR4, hits give low values 1.06 | locus YBR023C, strain chs3, hits give low values 1.01 | locus YBR171W, strain sec66, hits give low values 0.996 | locus YBR229C, strain ROT2, hits give low values 1.01 | locus YBR231C, strain swc5, hits give low values 1.01 | locus YBR279W, strain paf1, hits give low values 0.985 | locus YCL011C, strain gbp2, hits give low values 0.991 | locus YCL016C, strain dcc1, hits give low values 0.98 | locus YCL029C, strain bik1, hits give low values 0.985 | locus YCL069W, strain vba3, hits give low values 1 | locus YCR088W, strain abp1, hits give low values 0.996 | locus YDL005C, strain med2, hits give low values 1.01 | locus YDL035C, strain GPR1, hits give low values 1.05 | locus YDL040C, strain nat1, hits give low values 0.998 | locus YDL074C, strain BRE1, hits give low values 1.05 | locus YDL101C, strain DUN1, hits give low values 0.991 | locus YDL185W, strain tfp1, hits give low values 0.954 | locus YDL192W, strain arf1, hits give low values 1.02 | locus YDR001C, strain nth1, hits give low values 0.987 | locus YDR069C, strain doa4, hits give low values 0.991 | locus YDR101C, strain arx1, hits give low values 1.05 | locus YDR137W, strain rgp1, hits give low values 0.973 | locus YDR159W, strain sac3, hits give low values 1 | locus YDR162C, strain NBP2, hits give low values 0.993 | locus YDR195W, strain ref2 0.955 | locus YDR297W, strain sur2, hits give low values 1 | locus YDR318W, strain mcm21, hits give low values 0.986 | locus YDR334W, strain swr1, hits give low values 0.978 | locus YDR335W, strain msn5, hits give low values 1.01 | locus YDR388W, hits give low values 0.977 | locus YDR392W, strain spt3, hits give low values 0.974 | locus YDR502C, strain sam2, hits give low values 0.983 | locus YEL003W, strain gim4, hits give low values 0.998 | locus YEL037C, strain rad23, hits give low values 0.987 | locus YEL061C, strain CIN8 (second series), hits give low values 0.989 | locus YEL061C, strain CIN8, hits give low values 0.998 | locus YER015W, strain faa2, hits give low values 0.989 | locus YER016W, strain bim1, hits give low values 0.991 | locus YER110C, hits give low values 0.979 | locus YER111C, strain swi4, hits give low values 0.98 | locus YER155C, strain BEM2 (second series), hits give low values 0.994 | locus YER155C, strain BEM2, hits give low values 0.99 | locus YER167W, strain BCK2, hits give low values 1.04 | locus YFR010W, strain ubp6, hits give low values 1 | locus YGL078C, strain dbp3, hits give low values 0.981 | locus YGL086W, strain mad1, hits give low values 1.02 | locus YGL167C, strain pmr1, hits give low values 0.998 | locus YGL173C, strain kem1, hits give low values 0.994 | locus YGL227W, strain vid30, hits give low values 0.991 | locus YGL240W, strain doc1, hits give low values 1.01 | locus YGL248W, strain PDE1, hits give low values 1.02 | locus YGL253W, strain hxk2, hits give low values 0.999 | locus YGR078C, strain PAC10, hits give low values 0.991 | locus YGR135W, strain pre9, hits give low values 0.98 | locus YGR252W, strain gcn5, hits give low values 1.09 | locus YHR013C, strain ard1, hits give low values 0.972 | locus YHR027C, strain rpn1, hits give low values 0.991 | locus YHR030C, strain SLT2, hits give low values 0.99 | locus YHR079C, strain IRE1 (second series), hits give low values 0.99 | locus YHR079C, strain IRE1, hits give low values 0.983 | locus YHR094C, strain hxt1, hits give low values 0.982 | locus YHR129C, strain ARP1, hits give low values 1 | locus YHR142W, strain chs7, hits give low values 0.98 | locus YHR200W, strain rpn10, hits give low values 0.995 | locus YIL066C, strain RNR3, hits give low values 1.02 | locus YIL073C, strain SPO22, hits give low values 0.932 | locus YIL125W, strain kgd1, hits give low values 0.985 | locus YIR030C, strain dcg1, hits give low values 0.997 | locus YJL092W, strain hpr5, hits give low values 1.02 | locus YJL095W, strain BCK1 (second series), hits give low values 0.989 | locus YJL095W, strain BCK1, hits give low values 0.99 and 0.98 | locus YJL115W, strain asf1, hits give low values 0.986 | locus YJL129C, strain trk1, hits give low values 0.972 | locus YJL134W, strain LCB3, hits give low values 0.986 | locus YJL154C, strain vps35, hits give low values 0.995 | locus YJL164C, strain tpk1, hits give low values 0.998 | locus YJL166W, strain qcr8, hits give low values 0.997 | locus YJL168C, strain set2, hits give low values 0.989 | locus YJL187C, strain SWE1 (second series), hits give low values 0.989 | locus YJL187C, strain SWE1, hits give low values 0.999 | locus YJR043C, strain POL32, hits give low values 1.08 | locus YJR066W, strain TOR1, hits give low values 0.9
